tim23-1 inh = growth inhibitors of tim23-1 mutant yeast, primary screen, luminescence, uHTS; inhibition, % at 20 µM; 330,000 tested, 1.3% active; S. cerevisiae tim23-1 growth, BacTiter-Glo luminescence, 24 h;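 active = growth inhibition of the mutant yeast at or above 50%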;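 also: temperature-sensitive mutant grown at 25 °C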
V-ATPase pH = regulators of yeast V-ATPase proton pumping, primary screen, pHLuorin cytosolic pH fluorescence; AID 504577, 2011; S. cerevisiae; 350,000 tested, 0.37% active; response, % at 10 µM; in the data active = response mostly above about 7.3%, no sharp cut-off; inactive = mostly below about 5.4%; also: actives read high
TIM10 inh = growth inhibitors of isogenic TIM10 control yeast, primary screen, counter-screen for tim10-1 yeast inhibitor project, luminescence, uHTS; S. cerevisiae TIM10 strain growth, BacTiter-Glo luminescence, 24 h; inhibition, % at 10 µM; 330,000 tested, 1.4% active; AID 463195, 2010;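 active = inhibition of 40% or more at the single tested concentration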;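 also: wild-type TIM10 isogenic control strain grown at permissive 25 °C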
NALP1 inh = NALP1 inflammasome inhibitors in reconstituted yeast, colorimetric, S. cerevisiae, triplicate retest. S. cerevisiae NALP1/ASC/caspase-1 growth, X-gal OD620, 72 h. inhibition, % at 10 µM. 280,000 tested, 0.61% active. AID 2071, 2009; in the data active = inhibition mostly above about 24%, no sharp cut-off; inactive = mostly below about 32%
tim10-1 inh = growth inhibitors of tim10-1 mutant yeast, primary screen, luminescence, uHTS | S. cerevisiae tim10-1 ts strain growth, BacTiter-Glo, 24 h | 330,000 tested, 2.2% active | AID 463190, 2010 | inhibition, % at 20 µM;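 active = inhibition of at least 40%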;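 also: mutant grown at 25 °C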
NLRP3 yeast inh = NALP3 inflammasome inhibitors in reconstituted yeast, primary screen, luminescence, uHTS; Yeast reconstituted NLRP3/ASC/caspase-1, beta-gal luminescence, 24 h; inhibition, % at 10 µM; 330,000 tested, 0.39% active;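 active = inhibition of 50% or more; inactive = inhibition below 50%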
tim23-1 conf = tim23-1 mutant yeast growth inhibitors, confirmation, luminescence, single concentration. shares compounds with tim23-1 inh. S. cerevisiae tim23-1 growth, BacTiter-Glo luminescence, 24 h. inhibition, % at 20 µM. 4,400 tested, 83% active. AID 463218, 2010;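 active = inhibition above about 39% in either of two replicate wells at 20 µM, limit read from the data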;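 also: temperature-sensitive tim23-1 mutant grown at 25 °C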
Hits are given with their value; n = inactive; x = not tested or not shown; ! = not confirmed by another sample. In the library only some 4.2% were active in any assay of this set; here they are far more common.

SMILES	tim23-1 inh	V-ATPase pH	TIM10 inh	NALP1 inh	tim10-1 inh	NLRP3 yeast inh	tim23-1 conf
Cc1noc2ncnc(Sc3c(Cl)cccc3Cl)c12	n	n	n	n	n	n	x
COC(=O)c1[nH]c2cc(OC)ccc2c1NC(=O)CCN1CCCC(C)(C)C1	74	n	n	n	n	n	n
Cn1c(=O)n(CCN2CCOCC2)c(=O)c2c1nc1n2CCN1c1ccc(Oc2ccccc2)cc1	x	n	x	n	x	x	x
O=C(COC(=O)c1cc([N+](=O)[O-])ccc1N1CCOCC1)NCc1ccc(Cl)cc1Cl	51	n	n	n	n	n	48
CCC(C)(C)C1CCc2[nH]nc(C(=O)NC(C)C)c2C1 (configuration not stated)	53.4	n	n	x	n	n	53.0
CC1=CC(=NOC(=O)/C=C/c2ccccc2)C=C(C)C1=O	70	n	n	n	n	n	53
O=C(N/N=C/c1cc(Br)cc(Br)c1O)c1cccc(N2CCCC2=O)c1	51	n	n	n	n	n	56
COc1ccccc1C(=O)Nc1cc(-c2ccc(C)cc2)no1	55.4	n	n	n	n	n	46.9
O=C(OCc1cn(-c2ccc(Cl)c(Cl)c2)nn1)c1ccccc1	n	n	n	n	n	n	x
Cc1cccc(C(=O)Nc2ccc(C(=O)/C=C/c3ccncc3)cc2)c1	62	n	n	n	n	n	59
CC(C)c1ccc(NC(=O)CCNC(=O)Cn2ccc3ccccc3c2=O)cc1	n	n	n	n	n	n	x
COc1ccc(C)cc1NC(=O)CSc1nnc(-c2ccco2)n1Cc1ccco1	n	n	n	n	n	n	x
c1cnc2c(c1)ccc1cccnc12	59.1!	n	n	53.7!	n	n	44.1
COC(=O)c1ccccc1NC(=O)c1ccccc1OC	51.2	n	n	n	n	n	n
CCN(CC)c1ccc(NC(=O)c2ccccc2Br)cc1S(=O)(=O)Nc1ccccc1OC	50	n	n	n	n	n	86
CC(C)(C)C(=O)Nc1nc(-c2ccc3c(c2)OCO3)cs1	55	n	n	n	n	n	50
COc1cc(/C=N/NC(=O)c2ccc(N)cc2)ccc1OC(=O)c1cccc(C)c1	65	n	n	n	n	n	73
O=C(Cc1ccc(Cl)cc1)Nc1cccc(S(=O)(=O)N2CCCCC2)c1	n	n	n	x	n	n	x
CSc1cccc(NC(=O)COC(=O)C2(c3ccccc3)CC2)c1	n	n	n	x	n	n	x
Cc1ccc(S(=O)(=O)N2CCCN(C(=O)CNC(=O)c3ccccc3)CC2)cc1	n	n	n	x	n	n	x
Nc1nc2c(s1)CCc1c-2cnn1-c1ccccc1	62.3	n	n	n	n	n	61.4
CC(C)CCN(C(=S)Nc1cccc(C(F)(F)F)c1)C(C)c1ccccn1 (configuration not stated)	54	n	n	x	n	n	54
S=c1[nH]nc(COc2ccc(Cl)cc2)n1-c1ccc(Cl)cc1	51	n	n	n	n	n	41
CN1CCN(c2ccc(NC(=S)NC(=O)c3cccc4ccccc34)cc2)CC1	n	n	n	n	n	n	x
O=C(CCC(=O)c1ccc(F)cc1)NN1C(=O)NC2(CCCCC2)C1=O	n	n	n	x	n	n	x
SMILES	tim23-1 inh	V-ATPase pH	TIM10 inh	NALP1 inh	tim10-1 inh	NLRP3 yeast inh	tim23-1 conf
CC(Oc1ccc2c(c1)oc(=O)c1ccccc12)C(=O)NCC1CCC(C(=O)O)CC1 (configuration not stated)	n	n	n	n	n	n	x
COC(=O)c1cc(-c2ccc(OC)cc2)n[nH]1	n	n	n	n	n	n	x
Cc1ccnc(NCc2cc(Cl)cc(Cl)c2O)c1	x	n	x	x	x	x	x
CN1/C(=C/C(=O)C2CC2)C(C)(C)c2ccccc21	n	n	n	n	n	n	x
C#CCn1c(=NC(=O)c2ccccc2[N+](=O)[O-])sc2cc(S(C)(=O)=O)ccc21	n	n	n	n	n	n	x
Cc1ccccc1C(=O)Nc1ccccc1C(=O)N/N=C\c1ccco1	n	n	n	n	n	n	x
O=C(Nc1ccc(C(F)(F)F)cc1)N1CCN(c2ccnc3cc(Cl)ccc23)CC1	51	n	n	x	n	n	46
Cc1ccc(S(=O)(=O)N(Cc2ccccc2)c2ccccc2C(=O)Nc2ccccc2C(=O)NCc2ccco2)cc1	n	n	n	n	n	n	x
O=C1OCCC1Sc1nc2ccccc2c(=O)n1-c1ccc(F)cc1 (configuration not stated)	n	n	n	n	n	n	x
CCCCNC(=O)C(C1CCCCC1)N(CCN(C)C)C(=O)CCCN1C(=O)NC(c2ccc(-c3ccccc3)cc2)C(C(=O)OCc2ccccc2)=C1C (configuration not stated)	51	x	n	x	n	x	n
COc1ccc(C(=O)Nc2ccc(NC(=O)c3ccco3)cc2)cc1	n	n	n	n	n	n	x
C=C(C)C(O)Cc1c(OC)ccc(C(=O)/C=C/c2ccc(O)cc2)c1O (configuration not stated)	54.1	n	n	x	n	n	42.0
COC(=O)c1c(C)[nH]c(C(=O)OCc2ccc(F)cc2)c1C	n	n	n	n	n	n	x
CCCOc1cccc(-c2cc(C(=O)N/N=C/c3ccccn3)c3ccccc3n2)c1	n	n	n	n	n	n	x
Cn1nnnc1Sc1ncnc2scc(-c3cccc(C(F)(F)F)c3)c12	53	n	n	x	n	n	46
CCOC(=O)C1CCN(C(=O)Cc2c(C(=O)O)n(C)c3ccccc23)CC1	77.2	n	n	n	n	n	n
CCOC(=O)CC(=O)CSc1nc2c(cc1C#N)CCCCCC2	n	n	n	n	n	n	x
CCC(C)(C)C1CCc2[nH]nc(C(=O)NCC3CC3)c2C1 (configuration not stated)	55.9	n	n	x	n	n	64.0
COc1ccc(COc2ccc(C3C(S(=O)(=O)c4ccccc4)CON3C)cc2OC)cc1 (configuration not stated)	n	n	n	n	n	n	x
O=C(N/N=C/c1ccco1)c1cc(-c2ccccc2)nc2ccccc12	n	n	n	n	n	n	x
CC(C)c1ccc(/C=C2\SC(=S)N(CC(=O)NCCCN3CCOCC3)C2=O)cc1	n	n	n	n	n	n	x
Cn1c2ccccc2c(=O)c2c(=O)n(C3CCCCC3)c(-c3ccco3)nc21	51	n	n	n	n	n	49
O=C(NCCCN1CCOCC1)C(=O)NCC1CCCO1 (configuration not stated)	n	n	n	n	n	n	x
